# The whole screen tested about 410,000 compounds, of which about 7,200 (1.8%) were called active. A call without a number means that no potency is given here. Roughly 7% stayed inconclusive and do not appear here. The sample holds actives, similar compounds and a random draw of the others, so the mix is not that of the screen. A number with no mark means an inactive call. Calls follow the shape of the dose curve; as a rule, active = well fitted activation curve with a large enough effect; inconclusive = small, poorly fitted or top-dose-only effect, or another doubt; inactive = no such curve, though single readings can be large or run the other way.
# Test: qHTS of TDP-43 Inhibitors; also: nearly all actives have a fitted effect of over 50% in size
# Settings: TDP-43 expressing yeast growth rescue, BacTiter-Glo, 24 h; series mostly up to 46.1 µM
# From the text: The goal of this project is to identify new chemical probes capable of reversing the toxicity associated with TDP-43 which is associated with frontotemporal lobar degeneration and amyotrophic lateral sclerosis. These compounds will provide a complementary approach to deciphering the tangled mechanisms of toxicity and protection that we have uncovered through genome-wide genetic screens and are beginning to uncover in a large-scale proteomics analysis with mass spectroscopy.
# To this end, a miniaturized assay was developed to be screened against the Molecular Libraries Small Molecule Repository (MLSMR) to discover TDP-43 inhibitors. Please note that in the set-up this yeast-based assay compounds that inhibit as TDP-43, have a read-out as activators.
# NIH Chemical Genomics Center [NCGC]
# NIH Molecular Libraries Probe Centers Network [MLPCN]
# Assay Submitter (PI): Susan Lindquist, Whitehead Institute/MIT
# Dispense 2.5 microL yeast galactose medium per 1536-well plate, pin compound, dispense 2.5 microL TDP-43 expressing yeast in galactose medium at OD600=0.02 (pregrown in raffinose medium to mid-log phase) per well, incubate for 24 hr at 30 deg C, and cell growth will be measured using 5 microL of Bactiter/Glo reagent to entire plate and read using Luminescence Protocol in ViewLux.
# Potency is read from the fitted curve at half-maximal effect.
SMILES,Potency,growth rescue (activation)
COc1cccc(-c2cnc3c(NC(C)=O)cc(-c4cccc(NC(C)=O)c4)cn23)c1,inactive,
Cc1ccccc1NC(=O)CSC1=NCCN1,inactive,
S=C(Nc1cccc(Br)c1)N1CCn2cccc2C1c1cccnc1 (stereo not given),inactive,
O=S(=O)(NC1CC2CCC1C2)c1ccc(Cl)cc1 (stereo not given),7.08 µM (active),
CCCC(=O)Nc1ccccc1N1CCN(C(=O)c2ccccc2)CC1,inactive,
COC(=O)C1=CN(c2ccc(F)c(F)c2)C=C(C(=O)OC)C1c1ccc([N+](=O)[O-])cc1,inactive,
CCOCCCNC(=O)c1cc2c(=O)n3ccccc3nc2s1,inactive,
CCOc1cc2[nH]c(=O)n(Cc3ccc(C(=O)NCCN(CC)CC)cc3)c(=O)c2cc1OCC,,25.5% [at 9.22 µM]
COc1ccc(CC(=O)N/N=C/c2cc([N+](=O)[O-])cc(Br)c2O)cc1,6.31 µM (active),
COc1ccc(NS(=O)(=O)c2cc3c4c(c2)CC(=O)N4CCC3)cc1Cl,inactive,
NS(=O)(=O)c1ccc(NC(=O)COc2ccc(S(=O)(=O)NC3CCCCC3)cc2)cc1,inactive,
COc1ccccc1N1CCN(CCCCOc2ccc(F)cc2)CC1,inactive,
COc1ccc(S(=O)(=O)Nc2ccc(O)c(Sc3nc4ccccc4s3)c2)cc1,31.6 µM (active),
Cc1ccc(C(=O)COC(=O)C(Cc2c[nH]c3ccccc23)NC(=O)c2ccc(Br)cc2)cc1 (stereo not given),inactive,
COc1cc(C(=O)Nc2ccc(OCc3cc(=O)n4ccc(C)cc4n3)cc2)cc(OC)c1OC,inactive,
Cc1ccc(-n2ncc3c(Nc4cccc(C(=O)O)c4)ncnc32)cc1,inactive,
CC(C)Cn1cnc2c(SCc3ccc(Cl)cc3)nc(N)nc21,inactive,
COC(=O)c1cc2c(N)c(C(=O)c3ccc(Cl)cc3)sc2nc1C(OC)OC,inactive,
Cc1cc(O)cc(O)c1C(=O)Cc1cnn(-c2ccccc2)c1,8.91 µM (active),
Cc1c(NC(=O)Cc2ccccc2)cccc1-c1nc2cccnc2s1,inactive,
Cc1ccccc1CNC(=O)CCc1cn(Cc2ccccc2C)c2ccccc12,inactive,
O=C(Cc1ccccc1)NCC1OCCc2ccccc21 (stereo not given),inactive,
CCS(=O)(=O)N1CCc2cc(C(=O)NCc3ccc(C)cc3)ccc21,inactive,
CCN1CCN(c2ncc3c(n2)CC(c2ccccc2O)CC3=O)CC1 (stereo not given),inactive,
CCSc1nnc2c(n1)OC(c1ccc(OCC(=O)O)cc1)Nc1ccccc1-2 (stereo not given),,-36.7% [at 9.22 µM]

SMILES,Potency,growth rescue (activation)
CCOC(=O)c1cc2occc2n1CC(=O)N1CCN(C(=O)c2ccco2)CC1,inactive,
O=C(NC1CC(=O)N(c2ccc(F)cc2)C1)c1cccs1 (stereo not given),inactive,
COc1ccccc1NC(=O)c1sc2nc(C)c(C(=O)Nc3ccc(Cl)cc3)c(-c3ccc(Br)cc3)c2c1N,inactive,
COc1cc(OC)cc(C(=O)NNC(=O)CNC(=O)c2ccc(Br)o2)c1,inactive,
CN(Cc1ccccc1)S(=O)(=O)c1ccc(F)c(C(=O)Nc2cccc(Cl)c2Cl)c1,inactive,
COc1cc(NC(=O)c2noc3c2CSc2ccccc2-3)cc(OC)c1OC,inactive,
O=C(Cn1ncc2c3ccccc3n(Cc3ccccc3)c2c1=O)NC1CCCCCC1,inactive,
Cc1c(NC(=O)CCC2CCCCC2)cc(C(=O)N2CCOCC2)cc1[N+](=O)[O-],inactive,
CCn1c(=O)cc(OCC(=O)Nc2cc(Cl)c(OC)cc2OC)c2ccccc21,inactive,
O=C(c1cnn(-c2ccc(F)cc2)c1-n1cccc1)N1CCN(c2ccc(F)cc2)CC1,25.1 µM (active),
CCCC(=O)Nc1ccc2oc(-c3ccc(O)c(Br)c3)nc2c1,inactive,
O=S(=O)(c1ccc2nc(N3CCN(c4cccc(Cl)c4)CC3)ccc2c1)N1CCCCC1,inactive,
O=C(Oc1ccccc1)Oc1ccc2c(c1)oc(=O)c1ccccc12,inactive,
COc1cccc(N2C(=O)CC(N3CCc4ccccc4C3)C2=O)c1 (stereo not given),17.8 µM (active),
COc1ccccc1N1CCN(c2ncnc3onc(-c4cccc(Cl)c4)c23)CC1,inactive,
Cc1ccc(C(=O)N/N=C\c2cc(Br)c(Br)o2)cn1,inactive,
Cc1ccc(-n2c(=O)c3cccnc3n2CC(=O)Nc2ccccc2C(F)(F)F)cc1C,inactive,
Cc1cc(OC(=O)c2ccccc2)c([N+](=O)[O-])c(=O)[nH]1,inactive,
Cc1cn(C)c(CC(=O)NCc2ccc(Cl)cc2)c1C(=O)O,inactive,
COc1ccc(NC(=O)C(c2ccncc2)n2c(=O)c(-c3cc4ccccc4[nH]3)nc3ccccc32)cc1 (stereo not given),17.8 µM (active),
COc1ccc(-c2nnc(SCC(=O)Nc3ccc(C(C)C)cc3)nc2-c2ccc(OC)c(OC)c2)cc1OC,inactive,
Nc1ccc2c(c1)C(O)c1ccc(Cl)cc1-2 (stereo not given),20 µM (active),
Cc1cc(Cl)ccc1OCc1nc(-c2ccncc2)no1,20 µM (active),
Cc1ccc(Cl)cc1N1CCN(C(=O)C2CCC(CNS(=O)(=O)c3cccs3)CC2)CC1 (stereo not given),inactive,
COc1ccccc1CN1CCC(CNC(=O)c2cnn(-c3cccc(Cl)c3)c2C2CCN(C(=O)OC(C)(C)C)CC2)CC1,inactive,

SMILES,Potency,growth rescue (activation)
Cc1ccc(NC(=O)C2CCN(S(=O)(=O)c3cc(-c4noc(C)n4)ccc3C)CC2)c(C)c1,inactive,
COC(=O)CN1C(=O)CSc2ccc(S(=O)(=O)Nc3cc(C)ccc3C)cc21,inactive,
O=C(N/N=C\c1cc(Br)c(Br)o1)C1COc2ccccc2O1 (stereo not given),11.2 µM (active),
CC(C)(C)OC(=O)N1CCC(c2c(C(=O)N3CCN(c4cccc(Cl)c4)CC3)cnn2-c2cccc(Cl)c2)CC1,inactive,
COc1ccc([N+](=O)[O-])cc1NCC(=O)c1ccc(C)cc1,inactive,
COc1ccc(-c2onc(C)c2C)cc1S(=O)(=O)NCc1cccs1,inactive,
Cc1ccc(NC(=O)c2cc(S(=O)(=O)NCCC3=CCCCC3)ccc2F)cc1C,inactive,
CCOC(=O)C1CCCN(CC(=O)Nc2cc(C)c3c(=O)oc4ccccc4c3n2)C1 (stereo not given),inactive,
Cc1ccccc1OCC(=O)NCC(=O)OCC(=O)c1ccc2ccccc2c1,inactive,
CCc1ccccc1NC(=O)c1cc(-c2ccc3c(c2)OCO3)on1,inactive,
Cc1ccccc1-n1c(SCC(=O)Nc2cccc3ccccc23)nc(O)cc1=O,inactive,
Clc1ncn(CCOc2ccccc2)c1Cl,17.8 µM (active),
CCOC(=O)c1cc2c(=O)n3ccccc3nc2n(CC2CCCO2)c1=NC(=O)c1ccc(C(C)(C)C)cc1 (stereo not given),inactive,
CCN(C(=O)CSc1nnc(C)n2c1cc1occc12)c1ccccc1,inactive,
CCOC(=O)c1cc2occc2n1CC(=O)NC1CCC(C)CC1 (stereo not given),inactive,
COc1cc(C(c2c(NC(=O)c3ccco3)sc(C)c2C)N2CCOCC2)cc(OC)c1OC (stereo not given),inactive,
CCOc1ccccc1NC(=O)CN1CCN(S(=O)(=O)c2ccc(Br)cc2)CC1,,0% [at 9.22 µM]
COc1cccc(NC(=O)c2csnn2)c1,inactive,
NNC(=O)CSc1nnc(-c2ccccc2)n1-c1ccccc1,inactive,
CCN(CC)S(=O)(=O)c1nnc(NC(=O)COc2ccccc2Cl)s1,inactive,
Cc1cc(C)cc(-n2ccnc2SCC(=O)Nc2nc3ccccc3s2)c1,inactive,
CCOC(=O)C1=C(CC)OC(N)=C(C#N)C1c1ccc(F)cc1F (stereo not given),inactive,
COCCNc1cc(-c2ccccc2)nc2cc(-c3cccc(F)c3)nn12,3.16 µM (active),
COc1ccc(Cn2cc(CN3CCS(=O)(=O)N(Cc4ccc(-c5cccc(Cl)c5)cc4)C(C)C3=O)nn2)cc1 (stereo not given),inactive,
COc1cccc2c1cc1c(=O)n(CC(=O)N3CCN(c4cccc(Cl)c4)CC3)nc(C)n12,inactive,

SMILES,Potency,growth rescue (activation)
C=Cc1ccc(C(=O)N2CCCC(CCC(=O)N3CCN(c4ccccn4)CC3)C2)cc1 (stereo not given),3.55 µM (active),
COC(=O)c1sc(=S)n(-c2ccc(Cl)cc2)c1C,12.6 µM (active),
COc1ccccc1N1CCN(c2ncnc3onc(-c4ccc(F)cc4)c23)CC1,15.8 µM (active),
COc1ccc(-c2nn(CC(=O)Nc3ccccc3F)c3c2cnc2ccc(F)cc23)cc1,inactive,
CC(N=Cc1nc(-c2ccccc2)oc1O)c1ccccc1 (stereo not given),12.6 µM (active),
COc1ccccc1NC(=O)c1cc(C2CC2)nc2c1c(C)nn2-c1ccc(C)cc1,,0% [at 9.22 µM]
Cc1ccc(S(=O)(=O)c2nc(-c3ccco3)oc2SCC(=O)Nc2ccc(F)cc2)cc1,inactive,
CN(C)NC(=O)c1csnc1-c1c(Cl)cccc1Cl,inactive,
Cc1c(Cl)cccc1-c1ccc(CNCCCSc2nnnn2C)o1,,0% [at 9.22 µM]
O=C(CSc1nc(-c2cccc(F)c2)[nH]c1-c1ccccc1)Nc1ccc2c(c1)OCO2,20 µM (active),
CCCCCc1ccc(-c2ccc(C(=O)O)cc2)nc1,3.16 µM (active),
CCOC(=O)c1cnc(SCC(=O)Nc2cccc(OC)c2)nc1N,inactive,
Brc1cccc(-c2nnn3c2nc(NC2CCCCC2)c2ccccc23)c1,inactive,
CC(C)c1ccc(C2CC(=O)N3CN(C4CCCCC4)CSC3=C2C#N)cc1 (stereo not given),inactive,
Cc1c(Cl)cccc1NC(=S)N(Cc1ccccc1)Cc1cccnc1,inactive,
Cn1cc(S(=O)(=O)Nc2ccc(Cl)cc2Cl)c(=O)n(C)c1=O,inactive,
Nc1cccc(-c2cc(-c3ccccc3)nc(-c3cccc(N)c3)n2)c1,14.1 µM (active),
COC(=O)c1ccc(-c2nc3cc(NC(C)=O)ccc3o2)cc1,inactive,
CC(C)(C)OC(=O)N1CCN(C(=O)c2[nH]c(C(F)(F)F)nc2-c2ccccc2)CC1,inactive,
COc1ccc(C2NC(=O)N(C)C3=C2C(=O)N(c2ccc(C(=O)O)cc2)C3)cc1 (stereo not given),inactive,
CCC(=O)c1cc(F)ccc1OCC(=O)Nc1ccc2c(c1)OCCO2,inactive,
COc1ccc(CNc2nc(-c3ccccc3)nn2C(=O)c2ccccc2OC)cc1,inactive,
CC(C)(C)c1ccc(Oc2ccc(N)cc2)cc1,35.5 µM (active),
CCCOc1ccc(C(=O)Nc2ccc3oc(-c4cccc(Cl)c4Cl)nc3c2)cc1,inactive,
COc1ccc(N(CC(=O)N2CCCCCC2)S(=O)(=O)c2ccccc2)cc1,inactive,
